Assay results: PubChem BioAssay AID1159580 (chemical genetic matrix, 2015)
Out of some 5,500 compounds screened, about 2,000 (36%) were called active. Roughly 18% stayed inconclusive and do not appear here. Rule as the data show it: active = normalized growth mostly below about 0.91 (no sharp cut-off); inconclusive = no clear call, values can overlap the other calls; inactive = mostly above about 0.92. This is one part of the list.

Assay: chemical genetic growth profiling, strain panel (AID 1159580);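 also: tested at 20 µM; growth read once vehicle control cultures reached saturation at 30 °C; 1 = growth at the plate median or of vehicle wells; lower values mean less growth of the strain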
Conditions: growth OD

Measured: normalized growth

COc1cc(N)c(Cl)cc1C(=O)NC1CCN(Cc2ccccc2)CC1
inactive: S. cerevisiae deletion strains, locus YJR043C, strain POL32, stronger effect = lower value 0.985 | S. cerevisiae deletion strains, locus YJR075W, strain HOC1, stronger effect = lower value 0.978 | S. cerevisiae deletion strains, locus YKL009W, strain mrt4, stronger effect = lower value 0.993 | S. cerevisiae deletion strains, locus YKL068W, stronger effect = lower value 0.974 | S. cerevisiae deletion strains, locus YKL085W, strain MDH1 (second series), stronger effect = lower value 0.995 | S. cerevisiae deletion strains, locus YKL085W, strain MDH1, stronger effect = lower value 0.995 | S. cerevisiae deletion strains, locus YKL160W, strain elf1, stronger effect = lower value 0.991 | S. cerevisiae deletion strains, locus YKL190W, strain CNB1, stronger effect = lower value 0.992 | S. cerevisiae deletion strains, locus YKR001C, strain vps1, stronger effect = lower value 1 | S. cerevisiae deletion strains, locus YKR026C, strain gcn3, stronger effect = lower value 0.988 | S. cerevisiae deletion strains, locus YKR091W, strain srl3, stronger effect = lower value 0.993 | S. cerevisiae deletion strains, locus YLL001W, strain dnm1, stronger effect = lower value 0.99 | S. cerevisiae deletion strains, locus YLL026W, stronger effect = lower value 0.997 | S. cerevisiae deletion strains, locus YLL041C, strain sdh2, stronger effect = lower value 0.996 | S. cerevisiae deletion strains, locus YLR027C, strain aat2, stronger effect = lower value 1 | S. cerevisiae deletion strains, locus YLR039C, strain RIC1, stronger effect = lower value 0.997 | S. cerevisiae deletion strains, locus YLR058C, strain SHM2, stronger effect = lower value 0.988 | S. cerevisiae deletion strains, locus YLR102C, strain apc9, stronger effect = lower value 0.994 | S. cerevisiae deletion strains, locus YLR221C, strain rsa3, stronger effect = lower value 0.996 | S. cerevisiae deletion strains, locus YLR258W, strain gsy2, stronger effect = lower value 0.994 | S. cerevisiae deletion strains, locus YLR262C, strain YPT6 (second series), stronger effect = lower value 1.01 | S. cerevisiae deletion strains, locus YLR262C, strain YPT6, stronger effect = lower value 0.969 | S. cerevisiae deletion strains, locus YLR268W, strain sec22, stronger effect = lower value 0.935 | S. cerevisiae deletion strains, locus YLR320W, strain mms22, stronger effect = lower value 1.01 | S. cerevisiae deletion strains, locus YLR330W, strain CHS5, stronger effect = lower value 0.993 | S. cerevisiae deletion strains, locus YLR342W, strain FKS1 (second series), stronger effect = lower value 1.05 | S. cerevisiae deletion strains, locus YLR342W, strain FKS1, stronger effect = lower value 0.999 | S. cerevisiae deletion strains, locus YLR357W, strain rsc2, stronger effect = lower value 1.02 | S. cerevisiae deletion strains, locus YLR370C, strain arc18, stronger effect = lower value 0.998 | S. cerevisiae deletion strains, locus YLR371W, strain rom2, stronger effect = lower value 0.989 | S. cerevisiae deletion strains, locus YLR384C, strain iki3, stronger effect = lower value 0.993 | S. cerevisiae deletion strains, locus YLR418C, strain cdc73, stronger effect = lower value 0.968 | S. cerevisiae deletion strains, locus YML016C, strain PPZ1, stronger effect = lower value 1 | S. cerevisiae deletion strains, locus YML032C, strain rad52, stronger effect = lower value 0.969 | S. cerevisiae deletion strains, locus YML120C, strain ndi1, stronger effect = lower value 0.993 | S. cerevisiae deletion strains, locus YML124C, strain tub3, stronger effect = lower value 0.996 | S. cerevisiae deletion strains, locus YMR058W, strain fet3, stronger effect = lower value 1 | S. cerevisiae deletion strains, locus YMR078C, strain ctf18, stronger effect = lower value 0.986 | S. cerevisiae deletion strains, locus YMR125W, strain sto1, stronger effect = lower value 0.988 | S. cerevisiae deletion strains, locus YMR129W, stronger effect = lower value 1 | S. cerevisiae deletion strains, locus YMR205C, strain PFK2, stronger effect = lower value 0.997 | S. cerevisiae deletion strains, locus YMR223W, strain ubp8, stronger effect = lower value 1.04 | S. cerevisiae deletion strains, locus YMR231W, strain pep5, stronger effect = lower value 0.985 | S. cerevisiae deletion strains, locus YMR263W, strain SAP30, stronger effect = lower value 0.978 | S. cerevisiae deletion strains, locus YMR307W, strain GAS1, stronger effect = lower value 1.09 | S. cerevisiae deletion strains, locus YNL067W, strain RPL9B, stronger effect = lower value 0.969 | S. cerevisiae deletion strains, locus YNL071W, strain lat1, stronger effect = lower value 0.997 | S. cerevisiae deletion strains, locus YNL128W, strain TEP1, stronger effect = lower value 0.984 | S. cerevisiae deletion strains, locus YNL153C, strain GIM3, stronger effect = lower value 0.985 | S. cerevisiae deletion strains, locus YNL209W, strain ssb2, stronger effect = lower value 1.01 | S. cerevisiae deletion strains, locus YNL233W, strain BNI4, stronger effect = lower value 0.99 | S. cerevisiae deletion strains, locus YNL248C, strain rpa49, stronger effect = lower value 0.991 | S. cerevisiae deletion strains, locus YNL250W, strain rad50, stronger effect = lower value 1 | S. cerevisiae deletion strains, locus YNL271C, strain bni1, stronger effect = lower value 0.995 | S. cerevisiae deletion strains, locus YNL298W, strain CLA4, stronger effect = lower value 0.974 | S. cerevisiae deletion strains, locus YNL307C, strain MCK1, stronger effect = lower value 0.977 | S. cerevisiae deletion strains, locus YNL322C, strain KRE1 (second series), stronger effect = lower value 0.994 | S. cerevisiae deletion strains, locus YNL322C, strain KRE1, stronger effect = lower value 0.991 | S. cerevisiae deletion strains, locus YNR049C, strain mso1, stronger effect = lower value 0.997 | S. cerevisiae deletion strains, locus YNR052C, strain pop2, stronger effect = lower value 0.993 | S. cerevisiae deletion strains, locus YOL006C, strain TOP1, stronger effect = lower value 0.933 | S. cerevisiae deletion strains, locus YOL012C, strain htz1 1.69 | S. cerevisiae deletion strains, locus YOL147C, strain pex11, stronger effect = lower value 0.996 | S. cerevisiae deletion strains, locus YOR001W, strain rrp6, stronger effect = lower value 0.996 | S. cerevisiae deletion strains, locus YOR061W, strain CKA2, stronger effect = lower value 0.994 | S. cerevisiae deletion strains, locus YOR069W, strain VPS5, stronger effect = lower value 0.989 | S. cerevisiae deletion strains, locus YOR070C, strain gyp1, stronger effect = lower value 0.997 | S. cerevisiae deletion strains, locus YOR080W, strain dia2, stronger effect = lower value 1.01 | S. cerevisiae deletion strains, locus YOR083W, strain WHI5, stronger effect = lower value 1 | S. cerevisiae deletion strains, locus YOR106W, strain vam3, stronger effect = lower value 1 | S. cerevisiae deletion strains, locus YOR136W, strain idh2, stronger effect = lower value 0.996 | S. cerevisiae deletion strains, locus YOR144C, strain elg1, stronger effect = lower value 0.982 | S. cerevisiae deletion strains, locus YOR184W, strain ser1, stronger effect = lower value 0.965 | S. cerevisiae deletion strains, locus YOR265W, strain rbl2, stronger effect = lower value 0.998 | S. cerevisiae deletion strains, locus YOR270C, strain vph1, stronger effect = lower value 1.02 | S. cerevisiae deletion strains, locus YOR290C, strain snf2, stronger effect = lower value 0.984 | S. cerevisiae deletion strains, locus YOR316C, strain cot1, stronger effect = lower value 0.963 | S. cerevisiae deletion strains, locus YPL051W, strain arl3, stronger effect = lower value 0.993 | S. cerevisiae deletion strains, locus YPL055C, strain LGE1, stronger effect = lower value 0.976 | S. cerevisiae deletion strains, locus YPL078C, strain atp4, stronger effect = lower value 0.995 | S. cerevisiae deletion strains, locus YPL106C, strain sse1, stronger effect = lower value 0.99 | S. cerevisiae deletion strains, locus YPL240C, strain hsp82, stronger effect = lower value 0.999 | S. cerevisiae deletion strains, locus YPL241C, strain CIN2, stronger effect = lower value 0.998 | S. cerevisiae deletion strains, locus YPR119W, strain clb2, stronger effect = lower value 0.985 | S. cerevisiae deletion strains, locus YPR141C, strain kar3, stronger effect = lower value 0.986 | S. cerevisiae deletion strains, locus YPR163C, strain tif3, stronger effect = lower value 0.986 | S. cerevisiae deletion strains, locus YPR167C, strain met16, stronger effect = lower value 0.983 | S. cerevisiae deletion strains, strain wtn01, stronger effect = lower value 0.949 | S. cerevisiae strains, strain wild type, stronger effect = lower value 1
